# Experimental data reported in PubChem BioAssay (NCI).
# About 83,000 compounds went through this panel and 20% of them were active in at least one assay; those are over-represented in the sample as a whole.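 Testing used 96-well plates and a 48-hour single-concentration exposure. Example: -40 means 40% of the starting cells died.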 Values without a mark were called inactive. The source made the active and inactive calls. The calls were made as follows: active = growth percent below 10; inactive = the rest.
# Tests used:
# Test in all cases: NCI-60 one-dose screen, 48 h (100 = growth as untreated, 0 = no growth, -100 = all killed)
# Details in all cases: 10 µM unless noted
# NCI-H23 lung = tested on: NCI-H23 lung
# NCI-H226 lung = tested on: NCI-H226 lung
# NCI-H322M lung = tested on: NCI-H322M lung
# HOP-62 NSCLC = tested on: HOP-62 NSCLC
# NCI-H460 lung = tested on: NCI-H460 lung
# HOP-92 NSCLC = tested on: HOP-92 NSCLC
# NCI-H522 lung = tested on: NCI-H522 lung
# A549/ATCC NSCLC = tested on: A549/ATCC NSCLC
# 786-0 renal = tested on: 786-0 renal
# COLO 205 colon = tested on: COLO 205 colon
SMILES,growth (NCI-H23 lung),growth (NCI-H226 lung),growth (NCI-H322M lung),growth (HOP-62 NSCLC),growth (NCI-H460 lung),growth (HOP-92 NSCLC),growth (NCI-H522 lung),growth (A549/ATCC NSCLC),growth (786-0 renal),growth (COLO 205 colon)
CCOC(=O)c1csc(NC(=O)COc2cccc(/C=C3\Oc4cc(OC)ccc4C3=O)c2)n1,90.7%,89.5%,99.7%,125%,107%,62.6%,49.8%,94%,110%,110%
Nc1n[nH]c2cc(F)c([C@@H]3Nc4c(F)cc5[nH]ncc5c4[C@H]4C5CCC(C5)[C@@H]34)cc12 (stereo not given in full),25.5%,46.3%,57%,27.9%,2.33% (active),33.8%,14.9%,19.4%,29.2%,-8.08% (active)
CN(Cc1cnc2nc(N)nc(N)c2n1)c1ccc(C(=O)N[C@@H](CCc2nn[nH]n2)c2nn[nH]n2)cc1,40.8%,85.4%,66%,32.7%,19.4%,93.2%,40.9%,22.9%,26.8%,49.3%
C=CCn1c(C)nc2cc(Nc3nc(N4CCCC4)nc4ccccc34)ccc21,88.6%,97.7%,113%,90.6%,81.2%,81.3%,127%,74.6%,75.9%,92.6%
CC(C)Sc1nc(NNC(N)=S)c(C#N)c(-c2ccc(F)cc2)n1,102%,94.7%,99.1%,101%,102%,70.2%,85.2%,92.5%,90.5%,106%
Clc1cccc(Cl)c1C(Nc1nc2ccccc2s1)Nc1nc2ccccc2s1,101%,89.9%,106%,99.7%,105%,17.3%,90.8%,106%,110%,114%
CCCCc1ccc(Nc2ccc(Nc3ccc(CCCC)cc3S(=O)(=O)O)c3c2C(=O)c2ccccc2C3=O)c(S(=O)(=O)O)c1,91.3%,79.7%,96.3%,99.5%,104%,59.4%,65%,102%,117%,101%
COc1ccc(-c2ccc3c(c2)sc2nc(-c4ccc(F)cc4)cn23)cc1,81.1%,80.8%,67.7%,66.3%,15.4%,65.8%,66.1%,30%,76.2%,1.69% (active)
COc1cccc(-c2nn(-c3ccccc3)cc2-c2ccnc(NCCNC(=O)Nc3ccccc3)c2)c1,62.5%,63.9%,89.8%,58.7%,53.8%,33%,47.6%,30.4%,43.2%,50.4%
CCN(CC)CCCC(C)Nc1c2ccc(Cl)cc2nc2ccc(O)cc12 (stereo not given),46.2%,39.4%,38%,42.1%,14.7%,50.3%,37%,24.4%,22.3%,-16.4% (active)
COc1ccc(-c2nc3ccc4[nH]ncc4c3c3c2CCCC3)cc1B(O)O,72.2%,61.2%,63.4%,51.3%,35.3%,49.8%,48.1%,53.7%,63.6%,45.8%
C=CC(=O)Nc1cccc(Oc2nccc(Nc3nnc(C4CC4)s3)n2)c1,97.1%,101%,105%,110%,95.6%,66.1%,86.8%,103%,86.6%,107%
Cc1ccc2c(c1)Sc1c(ccc3ccccc13)N2,74.7%,75.4%,90%,-2.75% (active),20.8%,75.3%,61.3%,59%,18.1%,91.5%
COC(=O)[C@]12CC[C@@H](C)[C@H](C)[C@@H]1C1=CC[C@@H]3[C@@]4(C)C(C=O)=C[C@@](C)(CO)[C@@H]4[C@H](O)C[C@@]3(C)[C@]1(C)CC2,-17.1% (active),3.36% (active),32.9%,11.9%,-35% (active),-22.8% (active),-37.5% (active),-1.72% (active),-30.4% (active),-28% (active)
C=CCNc1nc(NN2C(=O)c3cccc4cccc(c34)C2=O)nc(-n2cnc3ccccc32)n1,76.9%,51.8%,94.1%,60.4%,94.6%,16.5%,76.6%,86.4%,89.2%,103%
Cc1ccc(-n2c(-c3ccccc3)c(-c3ccccc3)c3c(SCC(=O)n4[nH]c(N)cc4=O)ncnc32)cc1,90.8%,88.8%,101%,87.6%,103%,74.7%,79.6%,92.5%,96.6%,94.4%
CCC1(C2CCCC2)NC(=O)NC1=O (stereo not given),93.5%,101%,106%,115%,102%,78.1%,103%,104%,94.1%,108%
N#CCN1C(=O)C2C3=C(CCCC3)SC2N=C1CN1CCCC1 (stereo not given),97.9%,87.5%,91.2%,89.6%,117%,-1.97% (active),92.5%,93.1%,92%,122%
COc1cc(N=Nc2cc(Cc3ccc(N(C)C)cc3)c(N)cc2N(C)C)c2ncccc2c1,1.24% (active),19.4%,11%,20%,-60.2% (active),-8.54% (active),-5.05% (active),-45.9% (active),-88.9% (active),-33.7% (active)
COc1ccc(/C=N/C2=C(C#N)C(c3ccc(OC)cc3)c3ccc4ccccc4c3O2)cc1 (stereo not given),75.5%,74.5%,97.6%,67%,75.6%,70.3%,45.5%,83.7%,95.1%,102%
Cc1ccc(-n2nc3c(c(C#N)c2=O)CC(c2ccccc2Cl)C([N+](=O)[O-])=C3O)cc1 (stereo not given),101%,102%,101%,91%,99.3%,103%,89%,95.4%,102%,108%
CCc1c2c(nc3ccc(OC(=O)NCc4ccc(B5OC(C)(C)C(C)(C)O5)cc4)cc13)-c1cc3c(c(=O)n1C2)COC(=O)[C@]3(O)CC,-28.3% (active),-65.4% (active),5.73% (active),-5.68% (active),-16.7% (active),8.05% (active),-23.2% (active),4.61% (active),6.78% (active),7.58% (active)
COc1ccc(C(=O)/C=C/c2c(C(F)(F)F)nc3sccn23)cc1OC,22.7%,53.5%,34.6%,25%,-46.6% (active),78.2%,93.1%,73.8%,32%,27.3%
CNS(=O)(=O)c1n[nH]nc1-c1cc(C(C)(C)C)c(O)c(C(C)(C)C)c1,105%,104%,102%,84.7%,109%,80.2%,80.2%,89.5%,91.2%,103%
COc1ccc(-c2cc(-c3ccc(Nc4nc(Nc5ccc(Cl)cc5)nc(Nc5ccc(Cl)cc5)n4)cc3)nc(N)c2C#N)cc1,30%,9.85% (active),113%,86.8%,57.6%,-53.8% (active),83.4%,37%,41.6%,5.26% (active)
COc1cc(N=Nc2ccc(N)cc2)c(OC)cc1N=Nc1ccccc1.[Cl][Zn][Cl],89%,104%,78.2%,86.5%,109%,71.5%,108%,110%,110%,102%
